MLL AF4-AF9 inh – inhibitors of AF4 peptide binding to AF9, primary screen, biochemical, AlphaScreen, biotin-AF4 peptide, FLAG-AF9, single point | AID 651704, 2012 | Protein AF-9 (Homo sapiens), P42568 | actives 0.47% (n = 350,000) | inhibition, % at 10 µM;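 active means every replicate reaching a set inhibition limit, whatever the replicate mean, cut at about 25% in these data; inconclusive means mean inhibition reaches that limit but some replicates miss it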;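 further: 0% = plate neutral control median and 100% = total signal loss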
RAD54 inh – inhibitors of human RAD54 branch migration, primary screen, biochemical, fluorescence, single point; actives 0.14% (n = 360,000); AID 602329, 2012; RAD54 Holliday junction branch migration, FAM/BHQ fluorescence; inhibition, % at 10.4 µM; DNA repair and recombination protein RAD54-like (Homo sapiens), Q92698;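 active means mean normalized replicate activity at least 40 and at least half of replicates scoring 40 or more; inconclusive means only one of the two criteria met; inactive means mean below 40 and under half of replicates reaching 40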;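 further: 0% = median of neutral control wells and 100% = median of positive control wells; inhibitors cause a drop in the FAM fluorescence signal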
INS-1E GSIS act – GLuc luminescence reporter in INS-1E cells, primary screen for activators of glucose-dependent secretion of insulin; INS-1E GLuc reporter insulin secretion, 2-3 h; activation, % at 16.6 µM; actives 0.61% (n = 370,000);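 active means lowest replicate activation of at least 40%, so every replicate reaches that level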;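 further: 0% = median of neutral control wells and 100% = median of IBMX positive control wells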
RAD52 inh – RAD52 DNA annealing inhibitors, primary screen, biochemical, FRET, single point, set 2 | DNA repair protein RAD52 homolog (Homo sapiens), P43351 | recombinant RAD52 DNA annealing, FRET fluorescence | inhibition, % at 18.7 µM | actives 0.46% (n = 360,000) | AID 651710, 2012;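 active means every replicate showing at least 50% inhibition; inconclusive means mean inhibition at least 50% but not in every replicate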
Target sequence (P43351 whole entry, looked up): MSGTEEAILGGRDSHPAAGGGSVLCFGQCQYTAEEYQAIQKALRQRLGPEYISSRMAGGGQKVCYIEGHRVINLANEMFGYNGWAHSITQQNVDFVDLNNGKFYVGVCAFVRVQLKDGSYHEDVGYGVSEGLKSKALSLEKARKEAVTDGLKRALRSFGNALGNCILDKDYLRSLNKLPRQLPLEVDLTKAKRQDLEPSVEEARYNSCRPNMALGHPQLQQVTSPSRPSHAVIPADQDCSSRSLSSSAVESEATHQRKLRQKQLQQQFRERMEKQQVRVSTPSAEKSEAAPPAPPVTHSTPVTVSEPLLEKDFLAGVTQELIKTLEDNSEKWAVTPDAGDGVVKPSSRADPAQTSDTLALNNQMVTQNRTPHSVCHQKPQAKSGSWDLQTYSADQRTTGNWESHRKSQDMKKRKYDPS
DENV2 CPE – inhibitors of DENV2 cytopathic effect, primary screen, cell-based, plate reader, single concentration | DENV2-infected cells, cytopathic effect rescue | CPE inhibition, % at 9.99 µM | actives 1.7% (n = 350,000); in the data active means CPE inhibition above about 20%, passing the limit was not always enough; inconclusive means no clear call, values can overlap the other calls; tested in BHK-21 cells;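 further: 0% = median of neutral control wells and 100% = median of positive control wells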
dFosB act-1 – activators of delta FosB homodimer, primary screen, biochemical, fluorescence polarization, TAMRA-CDK5 oligo, single point; Protein FosB (Mus musculus), P13346; purified delta FosB; percent of positive-control signal above neutral wells; activation, % at 25 µM; actives 0.99% (n = 340,000);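 active means mean activation above about 17%, with every replicate also reaching it, limit read from the data, passing the limit was not always enough; inconclusive means only one of the two conditions met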
dFosB act-2 – activators of mouse delta FosB DNA binding, confirmation, biochemical, fluorescence polarization, TAMRA-CDK5 oligo, cherry-picked samples; shares compounds with dFosB act-1; purified delta FosB; normalised: neutral wells 0, positive control 100; 2,400 tested, under 10 active; activation, % at 24.9 µM;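 active means highest replicate activation at or above 34% and every replicate reaching that threshold; inconclusive means meets only one of the two criteria; inactive means meets neither criterion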;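 further: higher polarization means more probe DNA bound by delta FosB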
* hit, by the source's call. Hits are enriched below; roughly 3.1% of the tested compounds scored in any of these assays.

Screening COc1ccc(C(=O)N2C[C@@H]3[C@H](c4ccccc42)[C@H](CO)N3Cc2ccc(Cl)cc2)cc1 returned MLL AF4-AF9 inh -1, RAD54 inh -5, INS-1E GSIS act 6, RAD52 inh -7 and DENV2 CPE -4.
O=C(C1CCCC1)N1CCN(S(=O)(=O)c2ccc(F)c(F)c2F)CC1 was read as MLL AF4-AF9 inh -1, RAD54 inh -1, INS-1E GSIS act 3, RAD52 inh -15, DENV2 CPE -1 and dFosB act-1 -3.
For C[C@]12CC[C@H](O)CC1=C[C@H](O)C1C2CC[C@@]2(C)C1CC[C@@]2(O)C#Cc1ccc(CN)cc1 (stereo partly drawn) the results were MLL AF4-AF9 inh 2, RAD52 inh -4, DENV2 CPE -8, dFosB act-1 24* and dFosB act-2 3.
For C[C@@H]1CCCCO[C@@H](CN(C)C(=O)Nc2cccc3ccccc23)[C@@H](C)CN([C@H](C)CO)C(=O)c2cc(NC(=O)Nc3ccc4c(c3)OCO4)ccc2O1 the results were MLL AF4-AF9 inh 3, RAD54 inh -2, INS-1E GSIS act -1, RAD52 inh 13 and DENV2 CPE 1.
`Nc1nonc1-c1nc2ccccc2n1CC(=O)Nc1ccccc1` gave MLL AF4-AF9 inh 3, RAD54 inh 3, INS-1E GSIS act 6, RAD52 inh -13, DENV2 CPE 5, dFosB act-1 33* and dFosB act-2 2.
For CNC[C@@H]1Oc2c(NC(=O)Nc3ccc(OC)cc3)cccc2C(=O)N([C@H](C)CO)C[C@H]1C the results were MLL AF4-AF9 inh -1, RAD54 inh -5, INS-1E GSIS act 11, RAD52 inh -4 and DENV2 CPE 1.
Screening O=C(COC(=O)c1cc(Br)ccc1O)Nc1ccc2c(c1)OCO2 returned MLL AF4-AF9 inh 0, RAD54 inh 5, INS-1E GSIS act 25, RAD52 inh -4, DENV2 CPE inconclusive, dFosB act-1 43* and dFosB act-2 -2.
For O=C(C[C@H]1CC[C@H](NC(=O)c2ccncc2)[C@H](CO)O1)NCC1CCCCC1 the results were MLL AF4-AF9 inh 0, RAD54 inh 5, INS-1E GSIS act 12, RAD52 inh 4 and DENV2 CPE 3.
`COc1ccc(CNC(=O)Cc2csc(Nc3nc(=S)[nH]c4ccccc34)n2)cc1` gave RAD54 inh -8, INS-1E GSIS act 5, dFosB act-1 35* and dFosB act-2 7.
Screening O=S(=O)(c1cnc[nH]1)N1CCc2ccccc21 returned RAD54 inh -7, dFosB act-1 20* and dFosB act-2 2.
Screening Cc1ccc(-c2nnn(CC(=O)Nc3ccc(S(=O)(=O)N4CCC(C)CC4)cc3)n2)cc1 returned RAD54 inh -4, dFosB act-1 68* and dFosB act-2 7.
O=C(NC1CCC(CC2CCC(NC(=O)C(Cl)Cl)CC2)CC1)C(Cl)Cl (stereo not drawn) was read as MLL AF4-AF9 inh 4, RAD54 inh -5, INS-1E GSIS act 10, RAD52 inh 0, DENV2 CPE -4, dFosB act-1 59* and dFosB act-2 6.
`COC(=O)C[C@H]1CC[C@@H]2[C@@H](COc3ccc(NC(=O)Nc4ccc(C#N)cc4)cc3C(=O)N2C)O1` gave MLL AF4-AF9 inh -9, RAD54 inh -3, INS-1E GSIS act 0, RAD52 inh -21 and DENV2 CPE 2.
`O=C(Cn1nc(C(=O)O)c2ccccc2c1=O)Nc1ccccc1C(F)(F)F` gave MLL AF4-AF9 inh -3, RAD54 inh -11, INS-1E GSIS act 22, RAD52 inh -3, DENV2 CPE 0, dFosB act-1 78* and dFosB act-2 4.
N#C[C@@H]1[C@H](c2ccccc2C2=CCCC2)[C@@H](CO)N1C(=O)C1CC1 was read as MLL AF4-AF9 inh -2, INS-1E GSIS act 17, RAD52 inh -6 and DENV2 CPE -14.
Screening Cc1ccc(S(=O)(=O)N(C)C[C@@H]2Oc3c(NC(=O)Nc4ccc(F)cc4)cccc3C(=O)N([C@H](C)CO)C[C@@H]2C)cc1 returned MLL AF4-AF9 inh 2, RAD54 inh 6, INS-1E GSIS act -21, RAD52 inh 7 and DENV2 CPE 0.
O=C(CC1S/C(=N/N=C/c2cccs2)NC1=O)Nc1ccccc1F (stereo not drawn) was read as MLL AF4-AF9 inh -1, INS-1E GSIS act 25, RAD52 inh -10, dFosB act-1 32* and dFosB act-2 2.
NC(N)=NS(=O)(=O)c1ccc(NC(=S)NC(=O)c2sc3ccccc3c2Cl)cc1 was read as MLL AF4-AF9 inh -10, RAD54 inh 0, INS-1E GSIS act 15, RAD52 inh -50, DENV2 CPE -3, dFosB act-1 29* and dFosB act-2 5.
Screening CNc1c(NS(=O)(=O)c2ccc(C(C)(C)C)cc2)c(=O)oc2ccccc12 returned MLL AF4-AF9 inh 1, RAD54 inh 0, INS-1E GSIS act -2, RAD52 inh -13, DENV2 CPE 0, dFosB act-1 60* and dFosB act-2 1.
`N#C[C@H]1[C@H](c2ccccc2-c2ccccc2F)[C@H](CO)N1C(=O)C1CCC1` gave MLL AF4-AF9 inh 0, INS-1E GSIS act -1, RAD52 inh -5 and DENV2 CPE 1.
`O=C(Cn1cnc2c(nnn2-c2cccc(Cl)c2)c1=O)NCc1ccccc1` gave MLL AF4-AF9 inh 3, RAD54 inh 12, INS-1E GSIS act 2, RAD52 inh -20, DENV2 CPE -2, dFosB act-1 68* and dFosB act-2 1.
Screening CO[C@@H]1CC[C@H]2CCN(C)C(=O)[C@H](C)N(C)C(=O)c3cc(C#N)ccc3OC[C@H]1O2 returned MLL AF4-AF9 inh 1, RAD54 inh 7, INS-1E GSIS act 4, RAD52 inh 12 and DENV2 CPE -2.
`CCOc1cccc2sc(NC(=O)c3ccc(Br)s3)nc12` gave MLL AF4-AF9 inh 4, RAD54 inh 9, INS-1E GSIS act 12, RAD52 inh -15, DENV2 CPE 13, dFosB act-1 33* and dFosB act-2 7.
`CCC(C)n1c(=O)c(C(=O)Nc2ccccc2S(N)(=O)=O)c(O)c2ccccc21` (stereo not drawn) gave RAD54 inh -14, dFosB act-1 74* and dFosB act-2 2.
Screening NCCCC[C@@H]1NC(=O)c2cc([N+](=O)[O-])cc(I)c2SC[C@@H](C(=O)NCC(N)=O)NC(=O)CNC1=O returned RAD54 inh -5 and dFosB act-1 1.
